From PubChem BioAssay (Tox21)
Inconclusive results are not listed. Active and inactive are the calls of the source. Unless noted, calls come from the whole dose curve.

Key:
[1] = Nuclear factor erythroid 2-related factor 2/antioxidant responsive element (Nrf2/ARE) small molecule agonists: qHTS cell viability counter screen in human keratinocytes (AID 1919968; active = well fitted curve in the direction sought with a large enough effect in the repeat runs; an effect the other way counts as inactive or inconclusive; note: nearly all actives have a fitted effect of over 55% in size)
Summary of the method: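 Parallel cytotoxicity read: KeratinoSens HaCaT cells, compound treatment 23 h, viability by CellTiter-Fluor fluorescence 1 h post-reagent.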

[2] = Nuclear factor erythroid 2-related factor 2/antioxidant responsive element (Nrf2/ARE) small molecule agonists: luciferase reporter gene qHTS assay in human keratinocytes (AID 1919969); note: nearly all actives have a fitted effect of over 35% in size
[3] = molecular target: Gonadotropin-releasing hormone receptor (Homo sapiens) (UniProt P30968); experiment: Human gonadotropin-releasing hormone receptor (GnRHR) small molecule agonists, calcium flux assay in GnRHR-HEK293 cells (AID 1920063); note: nearly all actives have a fitted effect of over 35% in size
Summary of the method: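 Calcium flux, agonist mode, human GnRHR stably integrated in HEK293; dye 1 h at 37 C before compound; Ex/Em=480/540 kinetic read, 3 min; 15 concentrations, triplicate.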

[4] = molecular target: KiSS-1 receptor (Homo sapiens) (UniProt Q969F8); experiment: Human kisspeptin (KISS1R) small molecule agonists, calcium flux assay in KISS1R-HEK293 cells (AID 1920064; active = well fitted curve in the direction sought with a large enough effect in the repeat runs; an effect the other way counts as inactive or inconclusive)
Summary of the method: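 Triplicate 15-concentration series were applied to dye-loaded human KISS1R HEK293 cells, and agonist-evoked calcium fluorescence was captured for 3 min.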

[5] = G protein-coupled receptor (GPCR) small molecule agonists, calcium flux assay: HEK293 wild type cell line counter screen (AID 1920065)
Summary of the method: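 Non-specific calcium responders were flagged by adding DMSO-dissolved compounds to dye-loaded cells and reading 480/540 nm fluorescence each second for 3 min; ATP served as positive control.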

[6] = p53 small molecule agonists, cell-based qHTS assay with human liver microsomes (AID 1963577);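 note: p53 response element beta-lactamase reporter cells with liver microsomes plus NADPH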
Summary of the method: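 Metabolically competent format: test substances, human liver microsomes and NADPH (both 0.5 mg/mL final) incubated with p53RE-bla cells 16 h at 37 C. Beta-lactamase reporter signal then quantified by fluorescence.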

[7] = p53 small molecule agonists, cell-based qHTS assay with rat liver microsomes (AID 1963578)
Summary of the method: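 Each plate received p53RE-bla cells, then compound, then rat liver microsomes and NADPH (both 0.5 mg/mL final). Plates were held 16 h at 37 C, and beta-lactamase activity was detected with LiveBLAzer over 2 h.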

[8] = p53 small molecule agonists, cell-based qHTS assay with human liver microsomes: qHTS cell viability counter screen (AID 1963579); note: nearly all actives have a fitted effect of over 45% in size
Summary of the method: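 Tox21 library compounds, delivered from DMSO stocks, were tested on p53RE-bla cells together with 0.5 mg/mL human liver microsomes and 0.5 mg/mL NADPH (final) over 16 h at 37 C; CellTiter-Glo luminescence served as the cytotoxicity measure.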

[9] = p53 small molecule agonists, cell-based qHTS assay with rat liver microsomes: qHTS cell viability counter screen (AID 1963580); note: nearly all actives have a fitted effect of over 45% in size
Summary of the method: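 After the beta-lactamase ratio was read, CellTiter-Glo was added to the same wells and luminescence measured at 30 min; cells had been treated 16 h at 37 C with compounds, rat liver microsomes and NADPH (0.5 mg/mL final each).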

[10] = p53 small molecule agonists, cell-based qHTS assay: qHTS cell viability counter screen (AID 1963581); note: nearly all actives have a fitted effect of over 45% in size
Summary of the method: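 Multiplexed with the reporter read, a CellTiter-Glo step (30 min, room temperature) gauges ATP-based viability of HCT-116 p53RE-bla cells after 16 h compound incubation at 37 C.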

[11] = p53 small molecule agonists, cell-based qHTS assay (AID 1963582; active = well fitted activation curve with a large enough effect in the signal ratio in the repeat runs, not every such curve was filed as active; the % refers to the signal ratio)
Summary of the method: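 Beta-lactamase reporter cells (p53RE-bla) treated with compounds for 16 h at 37 C; FRET substrate, 2 h, room temperature; fluorescence intensity.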

[12] = molecular target: 5-hydroxytryptamine receptor 2A (Homo sapiens) (UniProt P28223); experiment: 5-hydroxytryptamine receptor 2A (HTR2A) small molecule antagonists, cell-based qHTS assay (AID 1963586); note: nearly all actives have a fitted effect of over 45% in size
Summary of the method: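 CHO cells stably expressing human HTR2A were plated for 18 h at 37 C, then loaded with calcium dye for 1 h. Compounds were preincubated 5 min at room temperature before DOI (4 nM solution) was added. Kinetic fluorescence was read for 3 min.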

[13] = molecular target: 5-hydroxytryptamine receptor 2A (Homo sapiens) (UniProt P28223); experiment: 5-hydroxytryptamine receptor 2A (HTR2A) small molecule agonists, cell-based qHTS assay (AID 1963587); note: nearly all actives have a fitted effect of over 30% in size
Summary of the method: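 CHO cells stably expressing human HTR2A, plated 18 h, loaded with calcium dye 1 h at 37 C. Agonist mode: compounds added and intracellular calcium fluorescence recorded kinetically for 2 min at 1 sec intervals.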

[14] = molecular target: Muscarinic acetylcholine receptor M1 (Homo sapiens) (UniProt P11229); experiment: Cholinergic receptor muscarinic 1 (CHRM1) small molecule antagonists, cell-based qHTS assay (AID 1963588); note: nearly all actives have a fitted effect of over 40% in size
Summary of the method: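 Compounds were tested at 15 concentrations in three independent runs. Dye-loaded CHRM1-CHO cells were exposed 5 min at room temperature before stimulation by acetylcholine added at 50nM. Intracellular calcium was read kinetically on FDSS for 3 min.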

[15] = molecular target: Muscarinic acetylcholine receptor M1 (Homo sapiens) (UniProt P11229); experiment: Cholinergic receptor muscarinic 1 (CHRM1) small molecule agonists, cell-based qHTS assay (AID 1963589); note: nearly all actives have a fitted effect of over 35% in size
Summary of the method: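 qHTS, 15-point titration, 3 independent runs: compounds pin-transferred onto dye-loaded CHRM1-CHO cells (human M1), calcium fluorescence followed every second to detect agonism.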

[16] = cAMP Responsive Elements (CRE) small molecule agonists, cell-based qHTS assay (AID 1963590)
Summary of the method: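 Quantitative HTS for CRE agonists: HEK 293T CRE-bla cells, overnight plating, 3 h compound incubation at 37 C/5% CO2, then 2 h room-temperature LiveBLAzer B/G FRET substrate loading.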

[17] = cAMP Responsive Elements (CRE) small molecule antagonists, cell-based qHTS assay (AID 1963591; active = well fitted inhibition curve with a large enough effect in the signal ratio in the repeat runs, not every such curve was filed as active; the % refers to the signal ratio)
Summary of the method: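 Fluorescence intensity from cleaved LiveBLAzer B/G substrate (2 h, room temperature) quantified CRE-bla activity in HEK 293T cells exposed 3 h to compound with 0.25 uM final NKH477.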

[18] = molecular target: Beta-2 adrenergic receptor (Homo sapiens) (UniProt P07550); experiment: Adrenergic beta2 receptor (ADRB2) small molecule antagonists, cell-based qHTS assay (AID 1963592); note: series mostly up to about 92 µM; nearly all actives have a fitted effect of over 50% in size
Summary of the method: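 Assay format: CHO-ADRB2 cells, 18-20hr seeding at 37C/5% CO2, then compound plus 1nM isoproterenol agonist mix for 0.5hr RT. Homogeneous time-resolved fluorescence cAMP detection after 1hr, expressed as 665/615 nm ratio.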

[19] = molecular target: D(2) dopamine receptor (Homo sapiens) (UniProt P14416); experiment: Dopamine D2 receptor (DRD2) small molecule agonists, cell-based qHTS assay (AID 1963594); note: nearly all actives have a fitted effect of over 35% in size
Summary of the method: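 HEK293 cells stably expressing human DRD2, pre-treated with PDE inhibitor Ro20-1724 (0.1 mM final) and compound 10 min at room temperature, then stimulated with NKH477 (200nM […]) for 30 min. cAMP read by HTRF (665/620 nm).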

[20] = molecular target: D(2) dopamine receptor (Homo sapiens) (UniProt P14416); experiment: Dopamine D2 receptor (DRD2) small molecule antagonists, cell-based qHTS assay (AID 1963595; active = well fitted inhibition curve with a large enough effect in the signal ratio in the repeat runs, with a control signal flat; the % refers to the signal ratio)
Summary of the method: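 Human DRD2 antagonist qHTS measuring cAMP by HTRF. The cells are exposed to compound for 10 min, then to NKH477 (200 nM) and quinpirole (12 nM) for 30 min at RT, with Ro20-1724 (0.1 mM) present throughout.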

Measured: Potency

Beta-2 adrenergic receptor (Homo sapiens), sequence (P07550 whole entry, looked up): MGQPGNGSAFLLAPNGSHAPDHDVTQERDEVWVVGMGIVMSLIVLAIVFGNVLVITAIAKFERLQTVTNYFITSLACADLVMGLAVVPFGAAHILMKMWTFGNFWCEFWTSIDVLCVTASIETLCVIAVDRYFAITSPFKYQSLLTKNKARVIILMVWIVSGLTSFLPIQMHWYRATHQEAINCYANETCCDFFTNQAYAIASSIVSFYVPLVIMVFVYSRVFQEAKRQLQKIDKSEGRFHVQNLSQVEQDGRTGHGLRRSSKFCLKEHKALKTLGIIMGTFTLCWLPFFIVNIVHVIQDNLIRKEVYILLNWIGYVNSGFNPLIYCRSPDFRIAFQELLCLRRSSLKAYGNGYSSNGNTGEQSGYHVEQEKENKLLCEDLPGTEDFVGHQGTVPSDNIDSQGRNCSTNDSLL
KiSS-1 receptor (Homo sapiens), sequence (Q969F8 whole entry, looked up): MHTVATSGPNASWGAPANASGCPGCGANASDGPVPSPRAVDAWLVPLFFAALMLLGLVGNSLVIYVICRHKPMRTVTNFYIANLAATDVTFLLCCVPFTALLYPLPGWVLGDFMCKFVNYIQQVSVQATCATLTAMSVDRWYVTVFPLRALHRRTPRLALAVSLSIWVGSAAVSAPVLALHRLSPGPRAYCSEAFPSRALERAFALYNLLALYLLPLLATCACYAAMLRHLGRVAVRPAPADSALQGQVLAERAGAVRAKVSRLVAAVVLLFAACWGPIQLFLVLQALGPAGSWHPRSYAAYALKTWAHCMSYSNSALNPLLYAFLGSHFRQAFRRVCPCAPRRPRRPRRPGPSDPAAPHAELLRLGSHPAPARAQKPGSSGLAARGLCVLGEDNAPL
Muscarinic acetylcholine receptor M1 (Homo sapiens), sequence (P11229 whole entry, looked up): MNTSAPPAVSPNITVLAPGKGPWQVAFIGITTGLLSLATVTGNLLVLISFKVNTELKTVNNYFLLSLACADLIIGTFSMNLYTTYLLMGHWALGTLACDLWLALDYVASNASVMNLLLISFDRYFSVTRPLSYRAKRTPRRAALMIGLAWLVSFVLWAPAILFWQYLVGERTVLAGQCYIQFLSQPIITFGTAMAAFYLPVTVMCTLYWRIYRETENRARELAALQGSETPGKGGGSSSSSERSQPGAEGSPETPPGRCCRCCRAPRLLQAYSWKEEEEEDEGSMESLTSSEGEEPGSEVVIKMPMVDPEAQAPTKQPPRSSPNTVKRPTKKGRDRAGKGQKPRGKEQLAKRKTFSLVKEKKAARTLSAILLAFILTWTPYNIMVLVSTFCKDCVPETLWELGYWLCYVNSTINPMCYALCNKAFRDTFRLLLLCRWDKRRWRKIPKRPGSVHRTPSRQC
D(2) dopamine receptor (Homo sapiens), sequence (P14416 whole entry, looked up): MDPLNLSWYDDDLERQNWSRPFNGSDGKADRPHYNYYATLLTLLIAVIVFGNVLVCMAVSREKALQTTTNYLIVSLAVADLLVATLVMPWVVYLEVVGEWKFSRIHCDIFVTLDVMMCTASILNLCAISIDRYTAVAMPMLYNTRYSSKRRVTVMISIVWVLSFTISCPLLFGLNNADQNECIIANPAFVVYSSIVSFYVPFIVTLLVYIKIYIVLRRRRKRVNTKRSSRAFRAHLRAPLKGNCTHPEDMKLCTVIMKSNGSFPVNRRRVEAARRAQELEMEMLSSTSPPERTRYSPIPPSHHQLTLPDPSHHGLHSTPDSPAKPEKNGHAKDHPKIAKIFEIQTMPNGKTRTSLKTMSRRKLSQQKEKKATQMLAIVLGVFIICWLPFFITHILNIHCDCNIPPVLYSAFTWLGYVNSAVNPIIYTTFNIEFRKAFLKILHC
5-hydroxytryptamine receptor 2A (Homo sapiens), sequence (P28223 whole entry, looked up): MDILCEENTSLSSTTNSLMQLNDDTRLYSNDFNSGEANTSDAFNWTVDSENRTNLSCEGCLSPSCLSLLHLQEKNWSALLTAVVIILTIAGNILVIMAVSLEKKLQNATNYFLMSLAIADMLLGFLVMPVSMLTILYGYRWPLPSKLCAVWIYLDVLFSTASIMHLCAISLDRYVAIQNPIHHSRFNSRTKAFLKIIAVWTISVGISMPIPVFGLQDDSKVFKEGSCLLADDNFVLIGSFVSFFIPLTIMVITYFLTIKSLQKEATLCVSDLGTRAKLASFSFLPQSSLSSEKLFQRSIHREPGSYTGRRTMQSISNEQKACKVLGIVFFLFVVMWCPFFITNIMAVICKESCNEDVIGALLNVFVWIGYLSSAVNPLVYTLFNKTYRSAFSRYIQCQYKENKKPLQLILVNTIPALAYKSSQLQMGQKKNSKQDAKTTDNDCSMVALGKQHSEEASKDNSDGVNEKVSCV
Gonadotropin-releasing hormone receptor (Homo sapiens), sequence (P30968 whole entry, looked up): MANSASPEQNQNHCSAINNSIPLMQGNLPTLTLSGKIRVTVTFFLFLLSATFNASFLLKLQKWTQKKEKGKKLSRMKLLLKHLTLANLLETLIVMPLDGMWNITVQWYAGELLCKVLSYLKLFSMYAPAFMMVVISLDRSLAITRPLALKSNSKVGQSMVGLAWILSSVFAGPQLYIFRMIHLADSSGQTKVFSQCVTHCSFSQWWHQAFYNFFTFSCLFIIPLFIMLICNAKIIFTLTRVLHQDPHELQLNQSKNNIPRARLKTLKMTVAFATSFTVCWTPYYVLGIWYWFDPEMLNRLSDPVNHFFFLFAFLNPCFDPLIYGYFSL

C=CCOC(=O)c1ccccc1C(=O)OCC=C
inactive: [1] | [2] | [3] | [4] | [5] | [6] | [7] | [8] | [9] | [10] | [11] | [12] | [13] | [14] | [15] | [16] | [17] | [18] | [19] | [20]

NCCN1CCNCC1
inactive: [1] | [2] | [3] | [4] | [5] | [6] | [7] | [8] | [9] | [10] | [11] | [12] | [13] | [14] | [15] | [16] | [17] | [18] | [19] | [20]

OC[C@H]1O[C@H](O[C@]2(CCl)O[C@H](CCl)[C@@H](O)[C@@H]2O)[C@H](O)[C@@H](O)[C@H]1Cl
inactive: [1] | [2] | [3] | [4] | [5] | [6] | [7] | [8] | [9] | [10] | [11] | [12] | [13] | [14] | [15] | [16] | [17] | [18] | [19] | [20]

CCCCC(CC)COC(=O)/C=C/c1ccc(OC)cc1 (stereo not given)
inactive: [1] | [2] | [3] | [4] | [5] | [6] | [7] | [8] | [9] | [10] | [11] | [12] | [13] | [14] | [15] | [16] | [17] | [18] | [19] | [20]

O=CCc1ccccc1
inactive: [1] | [2] | [3] | [4] | [5] | [6] | [7] | [8] | [9] | [10] | [11] | [12] | [13] | [14] | [15] | [16] | [17] | [18] | [19] | [20]

O=C1CCCCCN1
inactive: [1] | [2] | [3] | [4] | [5] | [6] | [7] | [8] | [9] | [10] | [11] | [12] | [13] | [14] | [15] | [16] | [17] | [18] | [19] | [20]

Fc1ccc(Br)cc1
inactive: [1] | [2] | [3] | [4] | [5] | [6] | [7] | [8] | [9] | [10] | [11] | [12] | [13] | [14] | [15] | [16] | [17] | [18] | [19] | [20]

CCCCC(CC)COC(=O)/C=C\C(=O)OCC(CC)CCCC (stereo not given)
inactive: [1] | [2] | [3] | [4] | [5] | [6] | [7] | [8] | [9] | [10] | [11] | [12] | [13] | [14] | [15] | [16] | [17] | [18] | [19] | [20]

C1COCCN1
inactive: [1] | [2] | [3] | [4] | [5] | [6] | [7] | [8] | [9] | [10] | [11] | [12] | [13] | [14] | [15] | [16] | [17] | [18] | [19] | [20]

C=CCc1ccc(OC)c(OC)c1
inactive: [1] | [2] | [3] | [4] | [5] | [6] | [7] | [8] | [9] | [10] | [11] | [12] | [13] | [14] | [15] | [16] | [17] | [18] | [19] | [20]

CCN1CCCC1=O
inactive: [1] | [2] | [3] | [4] | [5] | [6] | [7] | [8] | [9] | [10] | [11] | [12] | [13] | [14] | [15] | [16] | [17] | [18] | [19] | [20]

CC(=O)[C@H]1CC[C@H]2[C@@H]3CC=C4C[C@@H](O)CC[C@]4(C)[C@H]3CC[C@]12C
inactive: [1] | [2] | [3] | [4] | [5] | [6] | [7] | [8] | [9] | [10] | [11] | [12] | [13] | [14] | [15] | [16] | [17] | [18] | [19] | [20]

CC/C(C)=N/O
inactive: [1] | [2] | [3] | [4] | [5] | [6] | [7] | [8] | [9] | [10] | [11] | [12] | [13] | [14] | [15] | [16] | [17] | [18] | [19] | [20]

Nc1ccc(C(=O)O)cc1
inactive: [1] | [2] | [3] | [4] | [5] | [6] | [7] | [8] | [9] | [10] | [11] | [12] | [13] | [14] | [15] | [16] | [17] | [18] | [19] | [20]

NC(=O)NC(N)=O
inactive: [1] | [2] | [3] | [4] | [5] | [6] | [7] | [8] | [9] | [10] | [11] | [12] | [13] | [14] | [15] | [16] | [17] | [18] | [19] | [20]
